# Data from PubChem BioAssay AID588354 (The Scripps Research Institute Molecular Screening Center, 2011).
# About 430 (0.12%) of roughly 360,000 compounds were called active. This is one part of a sample in which actives are shown more often than they occur. Values without a mark were called inactive.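 How the source made its calls: active means inhibition above the campaign mean plus 3 SD, with each screening campaign given its own cutoff (cut at about 60% in these data); inactive means the rest.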
# Target: Nuclear receptor coactivator 1 (Homo sapiens) (UniProt Q15788)
# Assay: NCOA1 GAL4-fusion reporter inhibition – cell-based, luminescence, primary screen (AID 588354);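 further: 0% = DMSO treated cells and 100% = gossypol at 36 µM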
# Settings: HEK293 GAL4-SRC1 luciferase reporter, at 3.6 µM, stronger effect = higher value
# Nuclear receptor coactivator 1 (Homo sapiens), sequence (Q15788 whole entry, looked up, the tested form may be a part): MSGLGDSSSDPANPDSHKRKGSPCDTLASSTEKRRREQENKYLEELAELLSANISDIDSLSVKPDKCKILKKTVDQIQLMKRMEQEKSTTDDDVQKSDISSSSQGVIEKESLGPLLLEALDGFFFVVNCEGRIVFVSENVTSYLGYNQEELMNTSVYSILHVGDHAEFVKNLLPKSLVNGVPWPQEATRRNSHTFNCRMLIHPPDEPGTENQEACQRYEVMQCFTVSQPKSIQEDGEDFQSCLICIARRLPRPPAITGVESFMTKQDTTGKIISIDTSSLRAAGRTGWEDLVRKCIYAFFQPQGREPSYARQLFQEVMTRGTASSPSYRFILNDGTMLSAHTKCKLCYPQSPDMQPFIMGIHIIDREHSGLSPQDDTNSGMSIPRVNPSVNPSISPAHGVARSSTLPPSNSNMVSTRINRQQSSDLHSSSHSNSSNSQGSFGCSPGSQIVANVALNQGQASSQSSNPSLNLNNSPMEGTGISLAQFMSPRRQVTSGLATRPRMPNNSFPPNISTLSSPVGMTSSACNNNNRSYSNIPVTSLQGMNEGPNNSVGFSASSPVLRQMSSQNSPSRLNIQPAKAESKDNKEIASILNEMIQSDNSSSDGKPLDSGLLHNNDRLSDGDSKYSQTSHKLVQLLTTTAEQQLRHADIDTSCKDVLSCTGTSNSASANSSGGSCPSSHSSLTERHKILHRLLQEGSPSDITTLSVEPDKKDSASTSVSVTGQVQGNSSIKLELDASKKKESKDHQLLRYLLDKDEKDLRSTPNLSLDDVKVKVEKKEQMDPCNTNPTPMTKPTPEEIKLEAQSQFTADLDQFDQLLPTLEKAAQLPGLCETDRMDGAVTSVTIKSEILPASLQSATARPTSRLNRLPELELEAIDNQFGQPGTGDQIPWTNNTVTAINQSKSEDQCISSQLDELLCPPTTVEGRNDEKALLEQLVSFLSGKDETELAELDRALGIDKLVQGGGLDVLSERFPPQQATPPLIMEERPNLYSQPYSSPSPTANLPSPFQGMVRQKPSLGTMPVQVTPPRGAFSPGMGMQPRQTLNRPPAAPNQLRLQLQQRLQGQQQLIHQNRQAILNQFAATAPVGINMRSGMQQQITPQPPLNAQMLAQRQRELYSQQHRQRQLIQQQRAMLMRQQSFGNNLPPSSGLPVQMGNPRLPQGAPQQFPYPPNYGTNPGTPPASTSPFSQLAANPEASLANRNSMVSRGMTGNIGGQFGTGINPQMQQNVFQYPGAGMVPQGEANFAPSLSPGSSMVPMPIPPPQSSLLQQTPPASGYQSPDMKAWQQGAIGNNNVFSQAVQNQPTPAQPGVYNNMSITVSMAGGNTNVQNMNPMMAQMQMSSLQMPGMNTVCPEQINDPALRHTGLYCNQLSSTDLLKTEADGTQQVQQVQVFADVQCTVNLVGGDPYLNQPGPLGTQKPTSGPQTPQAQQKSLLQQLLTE
row,SMILES,inhibition
1,CC(C)CN(C(=O)CSc1nncn1C)C1CCS(=O)(=O)C1 (centres undefined),14%
2,O=C(NC(Nc1nc2ccc([N+](=O)[O-])cc2s1)(C(F)(F)F)C(F)(F)F)c1ccccc1,68.3% (active)
3,COc1ccc(CN2CCC(c3nc4ccc(Cl)cc4[nH]3)CC2)cc1,2.53%
4,Cc1ccsc1C(=O)OCC(=O)NCCc1ccccc1,-29.4%
5,CN(Cc1cccs1)C(=O)CN1C(=O)c2ccccc2S1(=O)=O,-19.1%
6,CCN(Cc1ccccc1)C(=O)CSc1nc(C)cc2c1C(=O)OC2,-20%
7,O=C(Cc1ccccn1)c1ccc(O)cc1O,-0.25%
8,CCOc1cc(/C=N/NC(=O)c2c(C)nc3ccc(Cl)cn23)ccc1O,0.11%
9,CCCCCC(O)c1cccc(OCc2ccc3ccccc3n2)c1 (centres undefined),-17.6%
10,Cc1ccccc1-c1cc(C(=O)NCC2CC2)n(CC2CC(c3cccnc3)=NO2)n1 (centres undefined),2.14%
11,COCCCC1CCN(C(=O)C2CCC(=O)N(C3CCCCCC3)C2)CC1 (centres undefined),2.7%
12,CC(C)CCNC(=O)CCNS(=O)(=O)c1ccc(Cl)cc1,-13%
13,C=CCC1(CC=C)CCCN1C(=O)c1cc(COc2ccc(-n3cncn3)cc2)on1,-1.06%
14,COc1ccc(CCN2C(=O)N(c3ccc(OC)cc3)C(=O)C2CC(=O)Nc2ccc(OC)cc2)cc1 (centres undefined),-12.4%
15,C=CCOc1ccccc1/C=N/NC(=O)Cc1ccccc1,-8.79%
16,COc1cc2c3c(c1)/C(=C1/SC(=S)NC1=O)C(=O)N3C(C)(C)C=C2C,-18%
17,COc1ccccc1C(=O)NC(=O)COC(=O)c1ccco1,3.45%
18,O=C(O)COCC(=O)NCc1csc2ccc(Cl)cc12,11.9%
19,O=C(COC(=O)c1ccco1)Nc1ccc(Cl)cn1,-10.8%
20,COC(=O)Cc1[nH]n(-c2nc3ccccc3s2)c(=O)c1C(C)=Nc1ccc(OC)cc1,81.3% (active)
21,CCCCCCCCn1c2c(c(=N)c3c1CCC3)CCCC2,69% (active)
22,CC[C@H]1CN2CCc3cc(OC)c(OC)cc3[C@@H]2C[C@@H]1C[C@H]1NCCc2cc(OC)c(OC)cc21,94.8% (active)
23,COc1cccc(OCc2cc(/C=N/NC(=O)c3nc(Cl)c(Cl)c(N)c3Cl)ccc2OC)c1,-14.2%

row,SMILES,inhibition
1,COc1cc(OC)cc(-c2cc3ccc(F)cc3cn2)c1,-60%
2,COc1ccc(NC(=O)CSc2nc(NS(=O)(=O)c3ccc(C)cc3)cc(=O)[nH]2)cc1,-19.6%
3,CN(C)c1ccc(CSc2ccccc2)cc1,-41.4%
4,CC(=O)NC1(c2ccc(F)cc2)CCN(C(=O)c2c(F)cccc2F)CC1,-14.7%
5,CCCCOC(=O)NCN1C(=O)C2C3C=CC(C3)C2C1=O (centres undefined),1%
6,CCCCc1nc2c(=O)[nH]c3ccccc3c2o1,-5.89%
7,CC1(C)CC(CNCCC(c2ccc(F)cc2)c2ccco2)CCO1 (centres undefined),12.7%
8,CCN(CC)C(=O)CSC1c2ccccc2C(=O)N1c1ccccc1 (centres undefined),-5.03%
9,COc1ccc(OC)c(NC(=O)CN(C)CCOc2ccc(Br)cc2)c1,-10.8%
10,Cc1ccnc2nc(C(=O)OCC(=O)N(CC(C)C)CC(C)C)nn12,2.84%
11,Cc1oc(C(N)=O)cc1COc1ccc(C(N)=O)cc1,11.6%
12,CC(=O)Nc1ccc(C(=O)Nc2cc(S(=O)(=O)N3CCOCC3)ccc2N2CCOCC2)cc1,-2.37%
13,CCCCN(C(=O)CCNC(=O)NC12CC3CC(CC(C3)C1)C2)c1c(N)n(CCCC)c(=O)[nH]c1=O,4.35%
14,O=S(=O)(c1ccc(Cl)cc1)c1nc(-c2ccccc2F)oc1NCCN1CCOCC1,-8.54%
15,c1ccc2cc3c(NCCN4CCOCC4)ccnc3cc2c1,61.6% (active)
16,C=CC[C@H](CC(=O)OC(C)(C)C)C(=O)OC[C@H]1CCCN1C(=O)[C@H](CC=C)CC(=O)N(CCO)Cc1ccccc1,-0.47%
17,O=C(Nc1cccc(Cc2ccccc2)c1)Nc1ccc2nc([C@@H]3O[C@H](CO)[C@@H](O)[C@H](O)[C@H]3O)[nH]c2c1,-1.54%
18,Cc1cc(=O)oc2c3c(cc(OCC(=O)NCC(O)c4ccccc4)c12)OC(C)(C)CC3 (centres undefined),-22.4%
19,CC(C)(C)NC(=O)C(c1ccco1)N(Cc1ccc2c(c1)OCO2)C(=O)Cn1nnc2ccccc21 (centres undefined),11.9%
20,Cc1ccc(CSCC2Nc3ccc(C(=O)N4CCN(c5ccc(F)cc5)CC4)cc3NC2=O)cc1 (centres undefined),2.74%
21,Cc1cc(NC(=O)CSC2=NS(=O)(=O)c3cc(Cl)ccc3N2)no1,-31%
22,O=C(c1ccc[nH]c1=S)N1CCN(S(=O)(=O)c2ccc(Br)cc2Cl)CC1,-3.09%
23,COc1ccc(CNC(=O)CN2C(=O)c3ccccc3S2(=O)=O)cc1,2.81%

row,SMILES,inhibition
1,CC12C(=O)N(n3cnnc3)C(=O)C1C1C=CC2C1 (centres undefined),-10.2%
2,Cc1ccc(N2C(=O)CN=C2Nc2nc(C)cc(C)n2)cc1,0.5%
3,CC(=O)c1ccc(N2CCN(C(=O)CCNC(=O)Cn3ccc4ccccc4c3=O)CC2)cc1,3.75%
4,CN(C(=O)Nc1ccc(Cl)cc1)n1cnc2ccccc2c1=O,-15.6%
5,CCn1nc(NC(=O)c2ccco2)c2cc3ccc(C)cc3nc21,5.64%
6,O=C(NN=Cc1ccccc1O)NN=Cc1ccccc1O,63% (active)
7,C[C@H]1CN([C@@H](C)CO)C(=O)c2cc(Br)cnc2O[C@H]1CN(C)S(=O)(=O)c1cccs1,-44.2%
8,COc1ccc(-c2c(C#N)cnc(C)c2C)c(O)c1OC,-0.11%
9,COCOc1cc(O)c(C(=O)/C=C/c2ccc(OCOC)c(OCOC)c2)c(OCOC)c1,-3.45%
10,COCCN(Cc1nc(-c2ccc(C(F)(F)F)cc2)no1)C(C)C,-8.16%
11,COc1ccc(Cn2cccc(NC(=O)Nc3ccc(C#N)cc3)c2=O)cc1,13.7%
12,COc1ccc(C(=O)Nc2ccccc2C(=O)N/N=C/c2ccc(O)c(OC)c2)cc1,64.2% (active)
13,CO/N=C/c1cn(-c2ccc(Cl)cc2)nn1,-12.7%
14,COc1ccc2c(c1)c(=Cc1ccc(N(C)C)cc1)c1cc(-c3ccccc3)[n+](C)n12,64.1% (active)
15,O=C(Nc1cc2c3c(c1)C1CCCC1CN3CC1CCCC21)c1ccc([N+](=O)[O-])cc1 (centres undefined),-2.56%
16,CC(OC(=O)c1ccc(-n2cnnn2)cc1)C(=O)NCc1ccccc1 (centres undefined),-1.03%
17,Cc1nc(COc2cc3oc(=O)cc(C)c3cc2Cl)cs1,-6.18%
18,COC(=O)c1ccc(NC(=O)CSc2nncc3ccc(OC)c(OC)c23)cc1,-23.3%
19,O=C(Nc1cc(-c2nc3ncccc3o2)ccc1Cl)c1ccco1,-8.08%
20,CC(NC(=O)c1ccccc1C(=O)O)c1ccc(-n2ccnc2)cc1 (centres undefined),-1.09%
21,O=C(O)c1n[nH]nc1-c1ccccc1,10.2%
22,CC(C)(C)c1nc2ccccc2c(=O)n1N1C(=O)c2ccccc2C1=O,6.03%
23,COC(=O)CNC(=O)c1ccc2c(c1)S(=O)(=O)c1ccccc1C2=O,-9.27%

row,SMILES,inhibition
1,C=CCOc1cccc(C2NC(=O)c3ccccc3O2)c1 (centres undefined),3.13%
2,CCc1ccnc(NS(=O)(=O)c2ccc3c(c2)OCCO3)c1,-6.15%
3,Nc1c(N(CCCO)C(=O)C2CCCC2)c(=O)[nH]c(=O)n1Cc1ccccc1,-4.42%
4,Cc1cc2c(cc1C)N(Cc1ccccc1)C1=NCCCN12,21.9%
5,CCN(c1ccccc1)S(=O)(=O)c1ccc(OCC(=O)N2CCCC2)cc1,-2.15%
6,CCOc1ccc(CNC(=O)C2CC(=O)N(C3CCCC3)C2)cc1OC (centres undefined),-4.04%
7,O=C(COC(=O)CCOc1ccccc1)Nc1cc(S(=O)(=O)N2CCCCC2)ccc1Cl,-9.87%
8,COc1ccc(N2CCN(C(=O)Cn3cnc4sc(C)c(S(=O)(=O)N5CCOCC5)c4c3=O)CC2)cc1,1.72%
9,CC(C)Oc1ccc(/C=N/NC(=O)c2nnn(-c3nonc3N)c2CN(C)C2CCCCC2)cc1,7.06%
10,O=C(Nc1cc(S(=O)(=O)N2CCOCC2)ccc1N1CCOCC1)c1c(F)cccc1Cl,4.42%
11,O=C(Nc1cc(-c2ccccc2)nn1-c1ccccc1F)c1ccc([N+](=O)[O-])cc1,-16.9%
12,CC(C)(C)c1ccccc1NC(=O)CN1C(=O)NC2(CCCC2)C1=O,-13.8%
13,COc1cc(CN2CCNC(=O)C2CC(=O)NCCc2ncccc2C)cc(OC)c1 (centres undefined),14.8%
14,CC1(NC(=O)CCS(=O)(=O)c2ccc(Cl)cc2)CCS(=O)(=O)C1 (centres undefined),-3.53%
15,COc1ccc(OC)c(S(=O)(=O)Nc2cccc(-c3ccc4nncn4n3)c2)c1,-20.7%
16,CSCCC(NC(=O)c1ccc(Cl)cc1Cl)C(=O)NNC(=O)c1csc(N2CCOCC2)n1 (centres undefined),-17%
17,FC(F)(F)c1nc(-c2ccccc2)ncc1-c1nnnn1-c1ccccc1,2.72%
18,CCc1ccc(CN(C)C(=O)C2CCC(=O)N(Cc3cccc(OC)c3)C2)nc1 (centres undefined),5.84%
19,COc1cccc(/C=C(/CC(=O)Nc2ccc(N3CCOCC3)cc2)c2nc3ccccc3s2)c1,-38.5%
20,CCCCNS(=O)(=O)c1ccc2nc(SCC(=O)Nc3cc(C)cc(C)c3)[nH]c2c1,12%
